Screening results deposited in PubChem BioAssay by several laboratories.
KKLEB cytotox: cytotoxicity in KKLEB CF airway cells, primary screen, cytotoxicity control for CF NF-kB inhibitor project, cell-based, uHTS, fluorescence assay plates; AID 602141, 2011; activity change (cytotoxicity), % at 5 µM; 360,000 compounds, 0.36% hits; KKLEB CF airway cells viability, ATPlite luminescence, overnight; active compounds read low; cells stimulated with P. aeruginosa culture filtrate;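 active = corrected activity change at or below -50% at 5 µM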
Mdm2 MdmX PPI: inhibitors of human Mdm2-MdmX association, primary screen, cell-based, luminescence, split luciferase, SaOS-2, uHTS | inhibition, % at 8 µM | SaOS-2 split-luciferase Mdm2/MdmX complementation | Protein Mdm4 (Homo sapiens) + E3 ubiquitin-protein ligase Mdm2 (Homo sapiens), … | AID 485346, 2010 | 330,000 compounds, 3% hits;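 active = inhibition of at least 50% at 8 µM in the primary screen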
Target sequence (O15151 whole entry, looked up): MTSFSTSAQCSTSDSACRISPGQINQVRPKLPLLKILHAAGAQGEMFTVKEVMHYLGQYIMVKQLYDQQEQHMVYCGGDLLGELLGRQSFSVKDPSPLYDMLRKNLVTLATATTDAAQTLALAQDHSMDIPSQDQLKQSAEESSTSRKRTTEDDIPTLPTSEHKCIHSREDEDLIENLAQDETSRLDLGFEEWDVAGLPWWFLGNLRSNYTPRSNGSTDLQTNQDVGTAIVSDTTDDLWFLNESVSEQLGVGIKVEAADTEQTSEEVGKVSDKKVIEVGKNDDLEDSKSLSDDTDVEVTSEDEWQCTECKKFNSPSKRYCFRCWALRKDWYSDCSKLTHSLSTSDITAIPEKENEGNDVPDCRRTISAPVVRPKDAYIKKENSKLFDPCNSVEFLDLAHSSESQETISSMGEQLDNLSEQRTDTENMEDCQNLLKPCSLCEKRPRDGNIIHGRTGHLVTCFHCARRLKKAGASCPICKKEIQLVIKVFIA
Target sequence (Q00987 whole entry, looked up): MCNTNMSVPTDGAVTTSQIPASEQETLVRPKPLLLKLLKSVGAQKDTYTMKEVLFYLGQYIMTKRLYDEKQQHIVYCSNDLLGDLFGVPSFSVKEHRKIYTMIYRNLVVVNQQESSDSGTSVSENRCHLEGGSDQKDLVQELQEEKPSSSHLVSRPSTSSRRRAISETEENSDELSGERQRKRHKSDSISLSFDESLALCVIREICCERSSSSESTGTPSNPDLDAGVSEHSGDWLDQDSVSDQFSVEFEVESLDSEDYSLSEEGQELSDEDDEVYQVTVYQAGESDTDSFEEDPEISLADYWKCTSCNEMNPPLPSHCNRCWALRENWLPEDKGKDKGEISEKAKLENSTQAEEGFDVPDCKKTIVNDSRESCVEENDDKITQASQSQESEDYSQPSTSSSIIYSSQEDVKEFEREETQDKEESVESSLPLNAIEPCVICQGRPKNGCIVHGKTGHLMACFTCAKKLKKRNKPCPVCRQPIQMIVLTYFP
CF NFkB inh: inhibitors of PAF-induced NF-kB signaling, primary screen, cell-based, GFP fluorescence, uHTS. KKLEB NF-kB-GFP reporter, GFP fluorescence overnight. inhibition, % at 5 µM. 360,000 compounds, 0.86% hits. AID 588850, 2011;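 active = at least 50% inhibition at 5 µM, scaled per plate between neutral and stimulator controls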;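 note: PAF is a Pseudomonas aeruginosa culture filtrate used as stimulus; plate controls were PAF-stimulated DMSO wells for no effect and unstimulated DMSO wells for full effect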
LGR2 antag: inhibitors of bursicon-induced LGR2 CRE-luciferase signal, primary screen, cell-based, HEK293, CRE-luciferase reporter, bursicon stimulation; bursicon-stimulated, 4 h; 380,000 compounds, 0.35% hits; inhibition, % at 9.99 µM; Drosophila bursicon receptor LGR2 (rickets);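 active = drop in luminescence signal, shown as inhibition above about 50% in the replicate tests, limit read from the data, passing the limit was not always enough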;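 note: agonist challenge used bursicon conditioned medium at about half maximal strength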
HSP90 refold inh: HSP90 inhibitors, primary screen, cell lysate, luminescence; inhibition, % at 5.6 µM; 290,000 compounds, 0.91% hits; AID 1789, 2009; Rabbit reticulocyte lysate, luciferase refolding luminescence, 3 h;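 active = inhibition above the screen-wide mean plus 3 SD, computed separately per campaign, cut at about 16% in these data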;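 note: 0% = DMSO wells and 100% = 60 µM geldanamycin wells; inhibitors lower the luminescence because luciferase stays unfolded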
Peg3 promoter: Peg3 promoter-driven luciferase inhibitors, primary screen, cell-based, HeLa, luciferase luminescence; HeLa PEG-Prom luciferase reporter, overnight; inhibition, % at 20 µM; 360,000 compounds, 1.7% hits; AID 588405, 2011;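 active = inhibition of at least 50% at 20 µM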
Mdm2-MdmX conf: Mdm2-MdmX complex disruptors, retested hits, confirmation, luminescence, single concentration; AID 489028, 2010; inhibition, % at 8 µM; 10,000 compounds, 55% hits; Mdm2-MdmX binding, luminescent assay; shares compounds with Mdm2 MdmX PPI; in the data active = inhibition above about 40%
Full FLuc ctr: full-length luciferase signal inhibition, confirmation, counter-screen for Mdm2/MdmX interaction inhibitor project, cell-based, single concentration, SaOS-2. SaOS-2 full-length luciferase counterscreen, luminescence. inhibition, % at 8 µM. shares compounds with Mdm2 MdmX PPI. 6,200 compounds, 77% hits;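 active = mean inhibition at 8 µM reaching about 37%, which flags the compound as non-specific, limit read from the data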;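 note: p53-null SaOS-2 cells with luciferase driven by a doxycycline-inducible promoter; compound on cells about two nights before reading with doxycycline added after day one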
Active calls of the source: *. Sampled rows, rich in hits. Any-hit rate of the full collection: about 3.6%.

For CCc1ccc(NC(=O)c2ccc3c(c2)C(=O)N(CCOC)C3Nc2ccc(CC)cc2)cc1 (stereo not drawn) the results were KKLEB cytotox -1, Mdm2 MdmX PPI 81*, CF NFkB inh -2, LGR2 antag -22, HSP90 refold inh 0, Peg3 promoter -40, Mdm2-MdmX conf 40* and Full FLuc ctr 99*.
CCOc1cc(-c2nc(-c3ccccc3)c(-c3cc([N+](=O)[O-])ccc3C)[nH]2)ccc1O was read as KKLEB cytotox -1, Mdm2 MdmX PPI 57*, CF NFkB inh -4, HSP90 refold inh -2, Peg3 promoter 32 and Mdm2-MdmX conf 13.
COc1ccc(N(C)C(=O)c2cc3c(s2)-c2ccc(Cl)cc2S(=O)(=O)C3)c(OC)c1 was read as KKLEB cytotox -12, Mdm2 MdmX PPI 56*, CF NFkB inh 4, LGR2 antag 6, HSP90 refold inh -6, Peg3 promoter -1 and Mdm2-MdmX conf 19.
COCCn1c(SCC(=O)Nc2ccc(OC)cc2)nc2c(oc3ccccc32)c1=O was read as Mdm2 MdmX PPI 99*, HSP90 refold inh -2 and Mdm2-MdmX conf 15.
For Cc1noc(C)c1NC(=O)N(C)C[C@H]1Oc2ccc(NC(=O)Cc3cn(C)c4ccccc34)cc2C(=O)N([C@H](C)CO)C[C@H]1C the results were LGR2 antag 0.
`CC(=NNc1nc2ccccc2o1)c1ncccn1` gave KKLEB cytotox -14, CF NFkB inh 2, LGR2 antag 4 and Peg3 promoter -51.
For Cc1cccc(C)c1NC(=S)N=Nc1c(O)n(C)c2ccc(S(=O)(=O)N3CCOCC3)cc12 the results were KKLEB cytotox -2, Mdm2 MdmX PPI 64*, CF NFkB inh -14, LGR2 antag -22, HSP90 refold inh -4, Peg3 promoter 44 and Mdm2-MdmX conf 30.
Screening CC(=O)c1ccc(N2CCC(c3cc(-c4ccc(Cl)cc4Cl)n[nH]3)CC2)c([N+](=O)[O-])c1 returned KKLEB cytotox -2, Mdm2 MdmX PPI 52*, CF NFkB inh -3, HSP90 refold inh -4, Peg3 promoter 21 and Mdm2-MdmX conf 37.
CCN(CC)S(=O)(=O)c1ccc(C(=O)/C=C/c2ccc(-c3ccc([N+](=O)[O-])cc3)o2)cc1 was read as KKLEB cytotox 18, Mdm2 MdmX PPI -16, CF NFkB inh -19, LGR2 antag -7, HSP90 refold inh 13 and Peg3 promoter 13.
For O=C(OCc1ccc(Br)cc1)c1cnc(Cl)c(Cl)c1 the results were KKLEB cytotox -1, Mdm2 MdmX PPI 69*, CF NFkB inh 1, LGR2 antag 16, HSP90 refold inh -2, Peg3 promoter -31, Mdm2-MdmX conf 48* and Full FLuc ctr 96*.
For CN(C)C(CNc1ccc(C(F)(F)F)cn1)c1ccccc1 (stereo not drawn) the results were KKLEB cytotox -2, Mdm2 MdmX PPI 17, CF NFkB inh -13, LGR2 antag -44, HSP90 refold inh -2 and Peg3 promoter -12.
COc1cccc(S(=O)(=O)N[C@@H]2C=C[C@@H](CC(=O)NCc3ccccc3)O[C@H]2CO)c1 was read as LGR2 antag 8.
`CC(=O)c1ccc(Nc2cc(C)nc3ccccc23)cc1` gave KKLEB cytotox -11, Mdm2 MdmX PPI 59*, CF NFkB inh -13, LGR2 antag 4, HSP90 refold inh 4, Peg3 promoter -2, Mdm2-MdmX conf 50* and Full FLuc ctr 61*.
CCNC(=O)NC(=O)CSc1nnc(-c2c[nH]c3ccccc23)o1 was read as KKLEB cytotox 1, Mdm2 MdmX PPI 1, CF NFkB inh -14, LGR2 antag 11, HSP90 refold inh -3 and Peg3 promoter -2.
Screening N#Cc1ccc(-c2csc(NNC(=O)c3ccc(Br)cc3)n2)cc1 returned KKLEB cytotox 7, Mdm2 MdmX PPI 77*, CF NFkB inh 5, LGR2 antag 7, HSP90 refold inh 1, Peg3 promoter 28, Mdm2-MdmX conf 59* and Full FLuc ctr 10.
`O=C(Nc1nccs1)c1cc(-c2ccncc2)nc2ccccc12` gave KKLEB cytotox 6, Mdm2 MdmX PPI 0, CF NFkB inh -17, LGR2 antag -22, HSP90 refold inh -9 and Peg3 promoter 7.
O=C(NCCC1CCCCN1S(=O)(=O)c1ccc(F)cc1)C(=O)Nc1ccccc1F (stereo not drawn) was read as KKLEB cytotox 11, Mdm2 MdmX PPI 6, CF NFkB inh 0, LGR2 antag 7 and Peg3 promoter 15.
For COC(=O)c1ccccc1NC(=O)c1ccc(-c2ccc(Br)cc2)o1 the results were KKLEB cytotox -6, Mdm2 MdmX PPI 58*, CF NFkB inh 4, LGR2 antag -19, HSP90 refold inh 12, Peg3 promoter -168, Mdm2-MdmX conf 62* and Full FLuc ctr 152*.
For Cn1c(SCC(=O)Nc2ccccc2)nc2c([nH]c3ccccc32)c1=O the results were KKLEB cytotox -18, Mdm2 MdmX PPI 67*, CF NFkB inh 27, LGR2 antag -5, HSP90 refold inh -1, Peg3 promoter 46 and Mdm2-MdmX conf 10.
`CO[C@@H]1CN(C)C(=O)c2ccc(NC(C)=O)cc2OC[C@H](C)N(C(=O)C2CCOCC2)C[C@@H]1C` gave LGR2 antag -1.
O=C(CCc1nc(-c2ccccc2F)no1)Nc1ccc(Oc2ccccc2)cc1 was read as KKLEB cytotox -7, Mdm2 MdmX PPI 61*, CF NFkB inh 11, LGR2 antag 14, HSP90 refold inh 3, Peg3 promoter 16, Mdm2-MdmX conf 23 and Full FLuc ctr 52*.
Screening COc1cccc2sc(N(CCCN(C)C)C(=O)c3ccc(S(=O)(=O)N4CCc5ccccc5C4)cc3)nc12 returned KKLEB cytotox -16, Mdm2 MdmX PPI 62*, CF NFkB inh 26, LGR2 antag 6, HSP90 refold inh 2, Peg3 promoter 85* and Mdm2-MdmX conf 23.
For CCNC(=O)C[C@@H]1CC[C@@H](NS(=O)(=O)c2ccc(C)cc2)[C@@H](CO)O1 the results were LGR2 antag 10.
